Assay [1] deals with Sentrin-specific protease 8 (Homo sapiens) (UniProt Q96LD8). As to the kind of experiment: human SENP8 peptidase blockers, hit retest – biochemical, luminescence, single concentration, confirmation (AID 488912;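 active = mean inhibition across replicates above about 50%, limit read from the data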). The settings on record: Recombinant SENP8, Z-RLRGG-aminoluciferin luminescence, 60 min; at 12.5 µM; active compounds read high.
Assay [2] concerns the target Sentrin-specific protease 6 (Homo sapiens) (UniProt Q9GZR1). As to the kind of experiment: inhibition of human SENP6 catalytic domain – biochemical, luminescence, single concentration, confirmation (AID 488915). Particulars: recombinant SENP6, Z-RLRGG-aminoluciferin luminescence; at 12.5 µM; active compounds read high.
Assay [3] addresses Sentrin-specific protease 7 (Homo sapiens) (UniProt Q9BQF6). As to the kind of experiment: human SENP7 peptidase blockers, hit retest – biochemical, luminescence, single concentration, confirmation (AID 488917). Particulars: recombinant SENP7, Z-RLRGG-aminoluciferin luminescence, 40 min; at 12.5 µM; active compounds read high.
The target in the next assay is Caspase-3 (Homo sapiens) (UniProt P42574). Briefly: human caspase-3 activity blockade, out-of-family – biochemical, single concentration, selectivity assay for SENP inhibitor project, confirmation (AID 488918;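 active = mean inhibition above about 50%, limit read from the data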;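 note: plate controls were enzyme with DMSO for no effect and wells without caspase-3 for full effect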). Particulars: purified caspase-3, Z-DEVD-aminoluciferin luminescence, 60 min; at 12.5 µM; active compounds read high.
Chain of Caspase-3 (Homo sapiens) (P42574 28-227 limits assumed): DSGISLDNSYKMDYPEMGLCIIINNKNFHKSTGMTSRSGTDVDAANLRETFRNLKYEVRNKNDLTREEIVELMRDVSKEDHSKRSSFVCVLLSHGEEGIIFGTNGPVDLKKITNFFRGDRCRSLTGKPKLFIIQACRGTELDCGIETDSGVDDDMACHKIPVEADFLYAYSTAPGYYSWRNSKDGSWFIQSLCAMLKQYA
Assay [4] in a line: Ultra-Glo luciferase signal interference – biochemical, single concentration, SENP8 reaction pre-completed, artefact control for SENP inhibitor project, confirmation (AID 488919;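 active = mean inhibition above about 50% when retested at one dose, limit read from the data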;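 note: plate controls were DMSO wells with completed reaction for no effect and substrate without enzyme for full effect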). The settings on record: Pre-incubated SENP8/Z-RLRGG-aminoluciferin, luciferase luminescence interference; at 12.5 µM; active compounds read high.
A short description of assay [5]: apoptosome-driven caspase-3 activation blockers – biochemical, fluorescence, DEVD-Rh110, 20 µM, confirmation (AID 504614;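 active = mean inhibition of at least 40% at 20 µM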;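 note: plate controls were DMSO wells for no effect and DEVD-CHO caspase inhibitor control wells for full effect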). The settings on record: reconstituted apoptosome, caspase-3 DEVD-Rh110 fluorescence; at 20 µM; active compounds read high.
Assay [6] is described as follows: detection-step artefacts after completed caspase reaction – biochemical, fluorescence, Rh110, 20 µM, artefact control for Apaf-1 inhibitor project, confirmation (AID 504615;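 active = signal rise of 40% or more at 20 µM, treated as a fluorescence artifact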). Particulars: quenched caspase reaction, at 20 µM, active compounds read high.

The other results are listed elsewhere or left out. Values without a mark were called inactive. Calls of active or inactive are those of the source.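 Rule for the calls, unless noted: active = mean inhibition above about 50% in the one-dose retest (limit read from the data); inactive = the rest.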

Chain of Sentrin-specific protease 6 (Homo sapiens) (Q9GZR1 628-1112 limits assumed): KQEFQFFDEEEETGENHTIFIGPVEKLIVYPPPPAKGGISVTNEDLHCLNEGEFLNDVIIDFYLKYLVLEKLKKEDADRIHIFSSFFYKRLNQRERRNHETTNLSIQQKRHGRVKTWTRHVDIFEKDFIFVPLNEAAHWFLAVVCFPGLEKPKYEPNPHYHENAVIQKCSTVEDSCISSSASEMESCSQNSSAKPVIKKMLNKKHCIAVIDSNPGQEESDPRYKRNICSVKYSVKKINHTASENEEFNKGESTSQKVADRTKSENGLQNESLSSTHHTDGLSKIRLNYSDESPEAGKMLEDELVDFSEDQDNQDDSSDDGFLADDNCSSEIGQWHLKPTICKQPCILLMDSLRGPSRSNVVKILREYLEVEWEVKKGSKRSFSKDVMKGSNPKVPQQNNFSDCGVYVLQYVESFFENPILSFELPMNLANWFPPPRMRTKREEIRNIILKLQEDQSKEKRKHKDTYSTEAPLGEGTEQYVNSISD
Chain of Sentrin-specific protease 8 (Homo sapiens) (Q96LD8 whole entry, looked up, the tested form may be a part): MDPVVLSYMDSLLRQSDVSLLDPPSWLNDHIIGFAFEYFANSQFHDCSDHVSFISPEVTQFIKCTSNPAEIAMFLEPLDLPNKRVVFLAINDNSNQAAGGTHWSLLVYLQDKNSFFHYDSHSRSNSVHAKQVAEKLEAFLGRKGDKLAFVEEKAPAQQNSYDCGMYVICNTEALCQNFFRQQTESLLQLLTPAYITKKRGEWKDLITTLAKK
Chain of Sentrin-specific protease 7 (Homo sapiens) (Q9BQF6 706-1050 limits assumed): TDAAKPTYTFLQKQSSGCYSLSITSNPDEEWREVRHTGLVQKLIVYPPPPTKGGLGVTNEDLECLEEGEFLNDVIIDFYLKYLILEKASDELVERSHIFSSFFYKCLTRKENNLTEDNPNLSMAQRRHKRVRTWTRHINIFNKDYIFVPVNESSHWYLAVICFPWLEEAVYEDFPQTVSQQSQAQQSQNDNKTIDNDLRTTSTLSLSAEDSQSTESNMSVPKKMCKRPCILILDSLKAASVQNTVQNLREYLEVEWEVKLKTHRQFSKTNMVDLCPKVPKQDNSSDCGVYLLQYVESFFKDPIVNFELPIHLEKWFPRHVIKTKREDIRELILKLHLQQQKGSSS

Take `O=C(Nc1ccc(C2CC2(Cl)Cl)cc1)c1cccc([N+](=O)[O-])c1` (centres undefined): the inhibition in assay [1] is 57.6% (active); in assay [2] it was 60.1% (active); in assay [3] it was 87.5% (active); in the assay with Caspase-3 (Homo sapiens), 36.1%; in assay [4], 29.5%.
Taken in the same sequence, the figures for `O=C(Nc1ccccc1)c1cc2ccccc2[nH]1` were -22.5%, -15.9%, 1.9%, -4.8% and 8.3%.
`Cc1ccc(S(=O)(=O)C(C#N)c2nc3ccccc3nc2N2CCCC2)cc1C` (centres undefined): the inhibition in assay [1] was 6.9%; in assay [2], 9.5%; in assay [3], 4.3%; with Caspase-3 (Homo sapiens) it was 4.2%; in assay [4] it was 3%.
Taken in the same sequence, the figures for `O=C1/C(=C/c2cccs2)CCC1C1CCCC1` (centres undefined) were 50.9% (active), 52.1% (active), 50.7% (active), 60.9% (active) and 36.6%.
On to `c1ccc2sc(NN=C3CCCC3)nc2c1`, for which the inhibition in assay [1] was 86.8% (active); in assay [2], 85.9% (active); in assay [3], 98.8% (active); in the assay with Caspase-3 (Homo sapiens), 88% (active); in assay [4], 15.5%.
Taken in the same sequence, the figures for `Cc1cccc(NC(=O)c2ccc3ccccc3n2)n1` were 76.6% (active), 76.1% (active), 93.6% (active), 65.2% (active) and 51.2% (active).
As to `CCCCCc1ccc(-c2ccc(C(=O)O)cc2)nc1`, the inhibition is -2.1% in assay [1]; 54.7% (active) in assay [2]; 76.9% (active) in assay [3]; 9.2% with Caspase-3 (Homo sapiens); 63.9% (active) in assay [4].
Taken in the same sequence, the figures for `c1ccc(Nc2nc(-c3ccncc3)cs2)nc1` were 84.9% (active), 85.1% (active), 97.3% (active), 84% (active) and 45.3%.
Taken in the same sequence, the figures for `Cc1cc(N=Nc2ccc3ccccc3c2)ccc1O` were 98.3% (active), 98.9% (active), 102% (active), 85.7% (active) and 76.6% (active).
Taken in the same sequence, the figures for `COc1ccc(Cc2nnc(SCC(=O)c3cccc([N+](=O)[O-])c3)n2C)cc1` were -3.9%, 1.7%, 6.9%, 4.6% and -2.3%.
In the case of `C/C(=N\NC(=O)c1ccoc1C)c1ccccc1O`, the inhibition was 38.5% in assay [1]; 36.8% in assay [2]; 80.7% (active) in assay [3]; 77.3% (active) with Caspase-3 (Homo sapiens); 63% (active) in assay [4].
Taken in the same sequence, the figures for `Cc1cc(NC(=O)c2ccc(F)cc2)ccc1NC(=O)c1ccco1` were 78.9% (active), 73.5% (active), 93% (active), 88.6% (active) and 14.8%.
On the same counts, the results for `O=C(Nc1ccc2c(c1)CCC2)c1cccc(S(=O)(=O)Nc2ccccc2Cl)c1` are 44%, 40.3%, 50.8% (active), 13.2% and 4.6%.
On the same counts, the results for `Cc1cccc(-c2noc(-c3ccc(F)cc3)n2)c1` are 63.5% (active), 69.8% (active), 89.5% (active), 80.6% (active) and 61.4% (active).
For `Cc1c(Cl)cccc1NC(=O)Nc1ccc(C(=O)N2CCCC2)cc1`, the inhibition was 20.5% in assay [1]; 43% in assay [2]; 77.1% (active) in assay [3]; 60.3% (active) with Caspase-3 (Homo sapiens); 11.4% in assay [4].
On the same counts, the results for `C/C(=C\C(=O)c1ccccc1)Nc1cccc(O)c1` are 43.1%, 47.3%, 82.2% (active), 39.4% and 66.4% (active).
For the compound `N/C(=N\OC(=O)c1ccc2c(c1)OCO2)c1ccc(Br)cc1`, the inhibition in assay [1] is -7.4%; in assay [2] it was 15.2%; in assay [3], 11.9%; with Caspase-3 (Homo sapiens), 17.8%; in assay [4], 3.3%.
With `Cc1[nH][nH]c(=O)c1C(c1ccc(-c2ccc(Cl)cc2)o1)c1c(C)[nH][nH]c1=O`, the inhibition in assay [1] was -6.8%; in assay [2], 16%; in assay [3], 2.9%; with Caspase-3 (Homo sapiens) it was 7.2%; in assay [4], 1.7%; in assay [5], 18%. The activation (fluorescence interference) in assay [6] was -1.73%.
For `CC(=O)N1C(=O)/C(=C2\SC(=S)N(NC(=O)c3ccc(O)cc3)C2=O)c2ccccc21`, the inhibition in assay [1] is 25.6%; in assay [2] it was 79.1% (active); in assay [3] it was 25.2%; with Caspase-3 (Homo sapiens) it was 10.3%; in assay [4], 3.7%.
With `N/C(=N\OC(=O)CCC1CCCCC1)c1ccccn1`, the inhibition in assay [1] is 88.5% (active); in assay [2], 88.3% (active); in assay [3], 98.2% (active); with Caspase-3 (Homo sapiens), 90.7% (active); in assay [4], 43.5%.
With `C/C(=N\NC(=O)CNc1cccc2ccccc12)c1ccc(Br)s1`, the inhibition is -9.7% in assay [1]; -9.8% in assay [2]; -3.4% in assay [3]; -2.4% in the assay with Caspase-3 (Homo sapiens); -7.4% in assay [4]; 13.9% in assay [5]. Moreover, in assay [6], the activation (fluorescence interference) is 3.87%.
On to `C=CCNC(=S)N1CCN(CCN=Cc2c(C)[nH]n(-c3ccc([N+](=O)[O-])cc3)c2=O)CC1`, for which the inhibition in assay [1] is 0.7%; in assay [2], 21.1%; in assay [3], 28%; in the assay with Caspase-3 (Homo sapiens) it was 56.6% (active); in assay [4], 16.9%.
Taken in the same sequence, the figures for `O=C(Cn1ccc([N+](=O)[O-])n1)NCc1cccs1` were -12.3%, -5.9%, -4.5%, -1.1% and -8.7%.
Taken in the same sequence, the figures for `c1ccc(-c2cc(-c3ccccc3)[nH]n2)cc1` were 69.7% (active), 64.5% (active), 85.8% (active), 38% and 71.4% (active).

The values above are taken from PubChem BioAssay.
